Measurements as given in PubChem BioAssay AID1117319 (Southern Research Institute, 2015).
Where “and” joins values, the source holds several entries; their conditions need not be identical. Equal values may be shown once. In all, about 260,000 compounds went through this assay and about 1,500 (0.58%) were called active. About 5% were inconclusive and are not listed.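 How the source made its calls: active means inhibition above a set limit at one or more doses, reproduced on every date tested; inconclusive means results disagree between test dates, or hit never tested in dose response; inactive means the rest.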 Only a sample is shown. Results with a measured potency or affinity are listed apart.

The compounds below were run against Virion infectivity factor (Human immunodeficiency virus type 1 group M subtype B (isolate BH10)) + Virion infectivity factor (Human immunodeficiency virus type 1 group M subtype B (isolate BRU/LAI)) + Virion infectivity factor (Human immunodeficiency virus type 1 group M subtype B (isolate PCV12)) + Virion infectivity factor (Human immunodeficiency virus type 1 group M subtype B (isolate HXB2)) + DNA dC->dU-editing enzyme APOBEC-3G (Homo sapiens) (UniProt P69720+P69721+P69722+P69723+Q9HC16) (assay: inhibitors of Vif binding to APOBEC3G peptide, primary screen, biochemical, TR-FRET, GST-Vif 1-94, biotin-A3G peptide, dose response retest (AID 1117319;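 further: Vif residues 1-94 fused to GST binding biotinylated APOBEC3G peptide 110-148; 0% = full assay without inhibitor and 100% = GST in place of GST-Vif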)). Conditions: stronger effect = higher value.

inhibition, inactive:
O=C(O)CCN1/C(=C/C=Nc2ccccc2)Oc2ccccc21 20.6%
COc1ccc(NC2CS(=O)(=O)CC2NCc2ccccc2)cc1 (stereo not drawn) -0.42%
O=S1(=O)CC(O)C(NCc2ccco2)C1 (stereo not drawn) 11.1%
COc1ccc(C2c3c(oc4ccccc4c3=O)C(=O)N2c2ccccn2)cc1OC (stereo not drawn) -8.31%
COC(=O)c1cc(O)c(O)c(O)c1 16.7%
COC1OC(COC(=O)c2ccccc2)C(OC(=O)c2ccccc2)C1OC(=O)c1ccccc1 (stereo not drawn) 3.23%
O=C1c2ccccc2C(=O)N1CCc1csc(-c2ccccc2)n1 0.09%
O=C(O)CC(c1ccccc1)c1ccccc1 0.95%
O=C(O)CC(Cn1[nH]nnc1=S)c1ccccc1 (stereo not drawn) -2.23%
Cc1cccc(N=CC=C2OC(C)(C)C(C)(C)O2)c1 -6.65%
Cc1ccc(NC(=O)CNC(=O)c2ccc(C(C)(C)C)cc2)cc1S(=O)(=O)N1CCOCC1 0.79%
CCO[C@H]1OC(C(=O)N2CCN(Cc3ccc4c(c3)OCO4)CC2)=C[C@@H](c2cn(C(C)=O)c3ccccc23)[C@@H]1CCCO -9.76%
O=C(CN1C(=O)NC2(CCCCC2)C1=O)NCc1ccc2c(c1)OCO2 -8.65%
O=C(CN1C(=O)NC2(CCCCCC2)C1=O)NCc1cccs1 -5.46%
CC1CCC2(CC1)NC(=O)N(CC(=O)NCc1ccc3c(c1)OCO3)C2=O (stereo not drawn) -3.28%
CC1CCC2(CC1)NC(=O)N(CC(=O)NCc1cccs1)C2=O (stereo not drawn) -3.91%
O=C(c1nc2ccccn2c1CNCCCn1cccn1)N1CCCC1 23.8%
C/C(=N\NC(=O)Cn1ccc(C(F)(F)F)n1)c1ccc2c(c1)OCO2 -1.38%
CCN(CC)CCOC(=O)c1ccc(NC(=O)c2cccc(C)c2[N+](=O)[O-])cc1 2.15%
COc1ccc(CNC(=O)C(c2ccncc2)N(C(=O)Cc2cccs2)c2cccnc2)cc1 (stereo not drawn) 2.85%
COc1ccc(NC(=O)C[C@H]2C(=O)N(Cc3cccnc3)C[C@@H]2Cc2ccccc2)cc1 -1.58%
O=C(NCCc1ccccc1)c1ncn[nH]1 28.1%
CCCNC(=O)Cc1ncn[nH]1 -3.15%
O=C(CCN1C(=O)c2ccccc2C1=O)CN1CCOCC1 -9.57%
O=C(NC1CCCC1)C(c1ccc(Cl)cc1)N1CCc2ccccc21 (stereo not drawn) 2.15%
CCc1ccc(CN(Cc2cccnc2)C(=O)/C=C/c2ccc(OC)cc2)cc1 -6.21%
CC(C)(C)c1ccc(C(=O)N2CCN(c3ncccn3)CC2)cc1 -3.51%
c1ccc2c(c1)CCN2CCN1CCc2ccccc21 -3.68%
CCN1C(=O)/C(=C/N2CCc3ccccc32)SC1=S 2.5%
O=C(C#Cc1ccccc1)c1ccccc1 -8.84%
COc1ccc(Cl)cc1N(CC(=O)Nc1cccc(SC)c1)S(C)(=O)=O 4.16%
CCN1C(=O)/C(=C/N(C)c2ccccc2)OC1=S 0.98%
CC(C)(C)c1ccc(OCCC(=O)Nc2cccc(S(=O)(=O)NC3=NCCCCC3)c2)cc1 -0.89%
COc1ccc(Nc2nc(C(=O)NCc3ccco3)cs2)cc1 -1.71%
O=C(NCc1ccco1)c1csc(Nc2ccccc2Cl)n1 -7.13%
O=C(CNC(=O)c1ccccc1F)OCCOc1cccc(Cl)c1 3.91%
Cc1ccc(CCNC(=O)C2CC(c3ccccc3C(F)(F)F)=NO2)cc1 (stereo not drawn) -3.19%
COc1ccc(-c2c(C#N)cnc(C)c2C)c(O)c1OC -2.84%
COc1ccc(C2=C(N)c3ccccc3C2=O)cc1 29%
COc1ccc(N)c2c1C(=O)c1ccccc1C2=O -29.2%
Cc1cccc(N2C(=O)c3ccc(Br)cc3C2=O)n1 1.11%
COc1ccc(-c2c(N)cnc(C(=O)O)c2C)c(OCc2ccccc2)c1OC 2.47%
NC1=C(Br)C(=O)c2ncccc2C1=O 0.39%
COc1ccc(CC(=O)Nc2ccc(C(N)=O)cc2)cc1 15.2%
CCOc1ccc(N2C(=O)CC(N(Cc3ccco3)C(=O)CC)C2=O)cc1 (stereo not drawn) 0.31%
Cc1c(N/C(=N/S(=O)(=O)c2ccc(F)cc2)c2ccccc2)c(=O)n(-c2ccccc2)n1C 0.73%
Cc1sc2nc(CSC(C)C(=O)NC3(C#N)CCCCC3)[nH]c(=O)c2c1C (stereo not drawn) 9.91%
C[C@]12C=CC(=O)C=C1CCC1C2CC[C@@]2(C)C1CCC21OCCO1 (stereo partly drawn) -4.95%
C=C(C)COc1ccc2c(CC)cc(=O)oc2c1C -15.7%
O=C(CCCN1C(=O)/C(=C\c2ccccc2)SC1=S)Nc1ccc(O)cc1 7.93%
O=C(CCCN1C(=O)/C(=C\c2cccs2)SC1=S)Nc1ccccc1O 3.84%
COc1ccc(/C=C2/SC(=S)N(CCCC(=O)Nc3cccc(O)c3)C2=O)cc1 4.43%
O=C(CCN1C(=O)/C(=C/c2ccco2)SC1=S)Nc1ccc(O)cc1C(=O)O 20.3%
CCN1C=C(Cc2ccccc2C)C2=C(C1)C(c1ccccc1C)C(C#N)=C(N)O2 (stereo not drawn) 3.15%
O=C(CCC(=O)Nc1ccccc1Cl)NNC(=O)Nc1cccc([N+](=O)[O-])c1 -2.42%
c1ccc(N2CCN(c3ncccn3)CC2)cc1 2.21%
c1ccc(N2CCN(c3cnccn3)CC2)nc1 -2.48%
Cc1ccc(Sc2ncccc2C(=O)O)cc1 1.95%
O=C(NCC(c1ccco1)N1CCCC1)c1cn(-c2ccccc2)nc1-c1ccc(F)cc1 (stereo not drawn) -3.8%
C[C@H](NS(=O)(=O)c1ccccc1)C(=O)N1CCN(C(c2ccccc2)c2ccccc2)CC1 0.88%
COc1ccc(OC)c(NS(=O)(=O)c2ccc(Br)s2)c1 2.77%
Oc1cccc2ccc(N3CCOCC3)nc12 -8.55%
CC(C)(C)C(=O)Oc1cc(N)n(S(=O)(=O)c2ccccc2)n1 -2.72% and -3.77%
COc1ccc(CN(C(=O)c2cccs2)c2ccccc2C(=O)O)cc1 -12.9%
O=C1OCCC1Sc1ncnc2sc3c(c12)CCC3 (stereo not drawn) 21.7%
CN(Cc1ccccc1)C(=O)COC(=O)C1CCN(S(=O)(=O)c2ccc3c(c2)OCCO3)CC1 -5.03%
COC(=O)c1[nH]c(C)c(/C(O)=C2\C(=O)C(=O)N(CCN3CCOCC3)C2c2ccco2)c1C (stereo not drawn) 10.8%
Cc1ccc(C)c(/C(O)=C2\C(=O)C(=O)N(CCCN3CCOCC3)C2c2cccnc2)c1 (stereo not drawn) -1.34%
CC(CCc1ccccc1)NC(=O)c1nnc(Cc2ccc(Cl)cc2)o1 (stereo not drawn) -1.14%
Cc1ccc(O)c(Sc2cc(C)ccc2O)c1 3.64%
CNCc1ccccc1Sc1cccc2ccccc12 -4.29%
CNCc1ccccc1Sc1ccc(OC)cc1 4.31%
CNCc1ccccc1Sc1cccc(O)c1 -4.96%
O=C(COc1cc(F)ccc1[N+](=O)[O-])Nc1ccc2c(c1)OCO2 -6.99%
CNCCCOc1cccc(Oc2ccccc2)c1 9.66%
COc1cccc2cc(C(=O)c3ccccc3)oc12 -4.51%
O=C(Nc1ccc2c(c1)OCO2)c1cc2ncc(Br)cn2n1 6.91%
O=C(NCc1ccc2c(c1)OCO2)c1ccccn1 10.1%
O=C(NN1CCOCC1)c1cc(-c2ccc(Cl)c(Cl)c2)nc2ccccc12 -15.2%
CC1CC(OCC(O)CN2CCOCC2)CC(C)(C)C1 (stereo not drawn) -2.99%
N#CCC(=O)Nc1ccc(C(=O)OC(C(=O)Nc2cc(C(F)(F)F)ccc2Cl)c2ccccc2)cc1 (stereo not drawn) 6.13%
CCOC(=O)C(=NC1CCS(=O)(=O)C1)NNc1cc(Cl)ccc1Cl (stereo not drawn) 11.7%
CCOC(=O)CCCn1ncn2c(cc3occc32)c1=O 7.22%
COC(=O)Cn1ncn2cccc2c1=O 31%
CC1CCCCC1NC(=O)CCNS(=O)(=O)c1ccc2c(c1)CCC(=O)N2 (stereo not drawn) 6.16%
CCCn1nc(C(=O)Nc2cccc(C(=O)OC)c2)c2ccccc2c1=O 0.28%
COC(=O)c1ccc(C)c(NC(=O)c2nn(C)c(=O)c3ccccc23)c1 0.46%
CCN(C(=O)C1CCCCC1)c1nnc(-c2cccnc2)s1 -11.9%
O=C(C1CCCN1S(=O)(=O)c1cccc2cccnc12)N1CCc2ccccc2C1 (stereo not drawn) 8.45%
O=C(C1CCN(S(=O)(=O)c2cccc3cccnc23)CC1)N1CCN(c2ccccc2)CC1 3.12%
O=C1CCCN1CCCNC(=S)Nc1cccc2ccccc12 30.4%
CC(C)OC(=O)CSc1nnc(-c2ccncc2)n1N -2.43%
O=c1cc(CN2CCc3ccccc32)nc2sccn12 23.2%
O=c1cc(CN2CCCc3ccccc32)nc2sccn12 22%
Cc1ccc(CCNc2ncnc(Cl)c2N)cc1 -3.15%
Cc1nn(C)cc1/C=N\NC(=O)c1ccc(Cn2cc(Cl)cn2)cc1 -3.19%
COc1cc(C(C#N)N2CCCCC2)ccc1O (stereo not drawn) 7.46%
COc1cccc(C(C#N)N2N=C(C)CC2(C)C)c1O (stereo not drawn) -2.38%
